# From PubChem BioAssay (Tox21)
# Values without a mark were called inactive. Results filed as inconclusive are left out. A call without a number means that no potency is given here. Active and inactive are the calls of the source. Unless noted, the call rests on the fitted dose curve.
# How the values were obtained:
# [1] = Nuclear factor erythroid 2-related factor 2/antioxidant responsive element (Nrf2/ARE) small molecule agonists: qHTS cell viability counter screen in human keratinocytes (AID 1919968; active means well fitted curve in the direction sought with a large enough effect in the repeat runs; an effect the other way counts as inactive or inconclusive; further: nearly all actives have a fitted effect of over 55% in size; further: potency means the concentration at half of the fitted maximal effect)
# Procedure, shortened: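 Cytotoxicity was multiplexed with the Nrf2/ARE luciferase assay in the same wells. Stably transfected HaCaT keratinocytes were treated with test compounds for 23 h at 37 C. Cell viability was then measured by CellTiter-Fluor fluorescence.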
# [2] = Nuclear factor erythroid 2-related factor 2/antioxidant responsive element (Nrf2/ARE) small molecule agonists: luciferase reporter gene qHTS assay in human keratinocytes (AID 1919969); further: nearly all actives have a fitted effect of over 35% in size; further: potency means the concentration at half of the fitted maximal effect
# [3] = biological target: Gonadotropin-releasing hormone receptor (Homo sapiens) (UniProt P30968); assay: Human gonadotropin-releasing hormone receptor (GnRHR) small molecule agonists, calcium flux assay in GnRHR-HEK293 cells (AID 1920063); further: nearly all actives have a fitted effect of over 35% in size
# Procedure, shortened: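 Agonist activity was measured as intracellular calcium flux in HEK293 cells engineered to stably express human GnRHR. After dye loading for 1 hour at 37 C, compounds in DMSO were added and fluorescence was followed for 3 minutes.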
# [4] = biological target: KiSS-1 receptor (Homo sapiens) (UniProt Q969F8); assay: Human kisspeptin (KISS1R) small molecule agonists, calcium flux assay in KISS1R-HEK293 cells (AID 1920064; active means well fitted curve in the direction sought with a large enough effect in the repeat runs; an effect the other way counts as inactive or inconclusive)
# Procedure, shortened: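 Agonist activity is monitored as intracellular calcium rise in engineered HEK293 cells carrying human KISS1R. Cells are dye-loaded for 1 h at 37 C before compound addition, and fluorescence is recorded for 3 min.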
# [5] = p53 small molecule agonists, cell-based qHTS assay with human liver microsomes: qHTS cell viability counter screen (AID 1963579); further: nearly all actives have a fitted effect of over 45% in size; further: potency means the concentration at half of the fitted maximal effect
# Procedure, shortened: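 Viability of p53RE-bla cells is measured as CellTiter-Glo luminescence following a 16 h, 37 C incubation with compound, liver microsomes from human donors and NADPH.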
# [6] = p53 small molecule agonists, cell-based qHTS assay with rat liver microsomes: qHTS cell viability counter screen (AID 1963580); further: nearly all actives have a fitted effect of over 45% in size
# Procedure, shortened: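 Counter screen for cytotoxicity under metabolic activation: rat liver microsomes and NADPH, 0.5 mg/mL final each, added with compounds to p53RE-bla HCT-116 cells; 16 h at 37 C, then ATP luminescence read.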
# [7] = biological target: 5-hydroxytryptamine receptor 2A (Homo sapiens) (UniProt P28223); assay: 5-hydroxytryptamine receptor 2A (HTR2A) small molecule agonists, cell-based qHTS assay (AID 1963587); further: nearly all actives have a fitted effect of over 30% in size
# Procedure, shortened: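 HTR2A-CHO cells, plated 18 h at 37 C/5% CO2, dye-loaded 1 h at 37 C; compounds in DMSO added by pin tool (agonist mode). Intracellular calcium flux read as kinetic fluorescence on FDSS over 2 min at 1 s intervals.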
# [8] = biological target: Muscarinic acetylcholine receptor M1 (Homo sapiens) (UniProt P11229); assay: Cholinergic receptor muscarinic 1 (CHRM1) small molecule antagonists, cell-based qHTS assay (AID 1963588); further: nearly all actives have a fitted effect of over 40% in size
# Procedure, shortened: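 Compounds were tested at 15 concentrations in three independent runs. Dye-loaded CHRM1-CHO cells were exposed 5 min at room temperature before stimulation by acetylcholine added at 50nM. Intracellular calcium was read kinetically on FDSS for 3 min.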
# [9] = biological target: Muscarinic acetylcholine receptor M1 (Homo sapiens) (UniProt P11229); assay: Cholinergic receptor muscarinic 1 (CHRM1) small molecule agonists, cell-based qHTS assay (AID 1963589); further: nearly all actives have a fitted effect of over 35% in size
# Procedure, shortened: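 Cells were plated and incubated 18 h at 37 C/5% CO2, loaded with calcium dye for 1 h at 37 C, then treated with compounds in DMSO. Fluorescence was recorded kinetically at 1 sec intervals.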
# [10] = cAMP Responsive Elements (CRE) small molecule agonists, cell-based qHTS assay (AID 1963590)
# Procedure, shortened: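 Cells carrying a CRE-driven beta-lactamase reporter (HEK 293T) are seeded, incubated overnight (18 h), and treated with test compounds for 3 h at 37 C; reporter activity is then detected with a FRET substrate after 2 h at room temperature.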
# [11] = cAMP Responsive Elements (CRE) small molecule antagonists, cell-based qHTS assay (AID 1963591; active means well fitted inhibition curve with a large enough effect in the signal ratio in the repeat runs, not every such curve was filed as active; the % refers to the signal ratio)
# Procedure, shortened: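 Cells (CRE-bla HEK 293T, DMEM with 10% dialyzed FBS and 25 mM HEPES) are seeded and incubated 18 h. Compounds are added with NKH477 agonist at 0.25 uM final for 3 h, then FRET substrate for 2 h.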
# [12] = biological target: Beta-2 adrenergic receptor (Homo sapiens) (UniProt P07550); assay: Adrenergic beta2 receptor (ADRB2) small molecule antagonists, cell-based qHTS assay (AID 1963592); further: series mostly up to about 92 µM; nearly all actives have a fitted effect of over 50% in size
# Procedure, shortened: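 Assay format: CHO-ADRB2 cells, 18-20hr seeding at 37C/5% CO2, then compound plus 1nM isoproterenol agonist mix for 0.5hr RT. Homogeneous time-resolved fluorescence cAMP detection after 1hr, expressed as 665/615 nm ratio.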
# [13] = biological target: D(2) dopamine receptor (Homo sapiens) (UniProt P14416); assay: Dopamine D2 receptor (DRD2) small molecule agonists, cell-based qHTS assay (AID 1963594); further: nearly all actives have a fitted effect of over 35% in size
# Procedure, shortened: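 HEK293 cells stably expressing DRD2 were cultured 24 h at 37 C, then given Ro20-1724 (0.1 mM final) and compounds for 10 min at room temperature. NKH477 (200nM) was then added for 30 min. cAMP was read by HTRF.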
# [14] = biological target: D(2) dopamine receptor (Homo sapiens) (UniProt P14416); assay: Dopamine D2 receptor (DRD2) small molecule antagonists, cell-based qHTS assay (AID 1963595; active means well fitted inhibition curve with a large enough effect in the signal ratio in the repeat runs, with a control signal flat; the % refers to the signal ratio)
# Procedure, shortened: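 HTRF cAMP read-out at 665 and 620 nm emission (340 nm excitation). Antagonist mode: compounds were tested against 12 nM quinpirole in DRD2-HEK293 cells, with 200 nM NKH477 raising cAMP and 0.1 mM Ro20-1724 blocking its breakdown.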
# [15] = G protein-coupled receptor (GPCR) small molecule agonists, calcium flux assay: HEK293 wild type cell line counter screen (AID 1920065)
# Procedure, shortened: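 Seed cells, incubate 18 h (37 C, 5% CO2); add calcium dye, 1 h at 37 C; pin-transfer compounds, ATP control or DMSO; read fluorescence 480/540 nm each second for 3 min.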
# [16] = p53 small molecule agonists, cell-based qHTS assay with human liver microsomes (AID 1963577); further: potency means the concentration at half of the fitted maximal effect;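 on activation: p53 response element beta-lactamase reporter cells with liver microsomes plus NADPH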
# Procedure, shortened: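 HLM-supplemented p53RE-bla reporter assay: 16 h compound exposure at 37 C, microsomes and NADPH each 0.5 mg/mL final, read by fluorescence intensity.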
# [17] = p53 small molecule agonists, cell-based qHTS assay: qHTS cell viability counter screen (AID 1963581); further: nearly all actives have a fitted effect of over 45% in size; further: potency means the concentration at half of the fitted maximal effect
# Procedure, shortened: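 Viability was counter-screened in parallel with the p53 agonist reporter by measuring intracellular ATP luminescence in the same HCT-116 p53RE-bla wells after 16 h compound treatment at 37 C.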
# [18] = p53 small molecule agonists, cell-based qHTS assay (AID 1963582; active means well fitted activation curve with a large enough effect in the signal ratio in the repeat runs, not every such curve was filed as active; the % refers to the signal ratio)
# Procedure, shortened: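 Cells carrying a p53-responsive bla reporter are treated with test compounds for 16 h at 37 C; beta-lactamase activity is then detected with LiveBLAzer B/G FRET substrate after 2 h at room temperature.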
# [19] = biological target: 5-hydroxytryptamine receptor 2A (Homo sapiens) (UniProt P28223); assay: 5-hydroxytryptamine receptor 2A (HTR2A) small molecule antagonists, cell-based qHTS assay (AID 1963586); further: nearly all actives have a fitted effect of over 45% in size
# Procedure, shortened: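 CHO cells stably expressing human HTR2A were plated for 18 h at 37 C, then loaded with calcium dye for 1 h. Compounds were preincubated 5 min at room temperature before DOI (4 nM solution) was added. Kinetic fluorescence was read for 3 min.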
# [20] = biological target: Beta-2 adrenergic receptor (Homo sapiens) (UniProt P07550); assay: Adrenergic beta2 receptor (ADRB2) small molecule agonists, cell-based qHTS assay (AID 1963593);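 further: CHO cells stably overexpressing human ADRB2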
# Procedure, shortened: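 CHO cells stably over-expressing ADRB2 were plated overnight at 37C, then dosed with compounds plus a stimulation mix containing 100uM IBMX and 25uM Ro-20-1724 for 0.5hr at room temperature. cAMP was measured by HTRF competition, 1hr.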
# Chain of D(2) dopamine receptor (Homo sapiens) (P14416 whole entry, looked up): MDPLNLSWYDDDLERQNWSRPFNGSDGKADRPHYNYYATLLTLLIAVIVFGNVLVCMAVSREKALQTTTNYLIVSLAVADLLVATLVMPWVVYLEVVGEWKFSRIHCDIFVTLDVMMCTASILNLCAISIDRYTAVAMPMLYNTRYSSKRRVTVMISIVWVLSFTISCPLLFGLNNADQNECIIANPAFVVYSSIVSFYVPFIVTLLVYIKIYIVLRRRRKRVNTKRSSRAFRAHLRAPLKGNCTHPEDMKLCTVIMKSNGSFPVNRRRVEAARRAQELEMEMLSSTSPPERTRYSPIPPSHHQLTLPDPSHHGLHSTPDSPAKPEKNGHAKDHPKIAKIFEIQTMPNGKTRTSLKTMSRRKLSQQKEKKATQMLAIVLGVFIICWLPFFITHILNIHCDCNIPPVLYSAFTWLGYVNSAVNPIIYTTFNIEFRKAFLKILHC
# Chain of 5-hydroxytryptamine receptor 2A (Homo sapiens) (P28223 whole entry, looked up): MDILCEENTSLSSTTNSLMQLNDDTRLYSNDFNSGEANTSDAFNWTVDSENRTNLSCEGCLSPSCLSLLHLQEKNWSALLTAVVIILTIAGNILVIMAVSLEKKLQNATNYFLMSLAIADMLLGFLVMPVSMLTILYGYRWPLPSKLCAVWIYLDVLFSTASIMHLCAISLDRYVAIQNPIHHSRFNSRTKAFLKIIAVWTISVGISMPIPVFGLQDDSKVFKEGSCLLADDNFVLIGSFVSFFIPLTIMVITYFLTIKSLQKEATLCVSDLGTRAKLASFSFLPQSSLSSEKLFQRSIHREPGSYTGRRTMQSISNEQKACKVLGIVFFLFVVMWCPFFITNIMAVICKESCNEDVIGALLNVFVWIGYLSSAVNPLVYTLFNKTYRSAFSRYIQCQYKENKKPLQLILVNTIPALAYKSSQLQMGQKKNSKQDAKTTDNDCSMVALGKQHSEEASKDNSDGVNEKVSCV
# Chain of Beta-2 adrenergic receptor (Homo sapiens) (P07550 whole entry, looked up): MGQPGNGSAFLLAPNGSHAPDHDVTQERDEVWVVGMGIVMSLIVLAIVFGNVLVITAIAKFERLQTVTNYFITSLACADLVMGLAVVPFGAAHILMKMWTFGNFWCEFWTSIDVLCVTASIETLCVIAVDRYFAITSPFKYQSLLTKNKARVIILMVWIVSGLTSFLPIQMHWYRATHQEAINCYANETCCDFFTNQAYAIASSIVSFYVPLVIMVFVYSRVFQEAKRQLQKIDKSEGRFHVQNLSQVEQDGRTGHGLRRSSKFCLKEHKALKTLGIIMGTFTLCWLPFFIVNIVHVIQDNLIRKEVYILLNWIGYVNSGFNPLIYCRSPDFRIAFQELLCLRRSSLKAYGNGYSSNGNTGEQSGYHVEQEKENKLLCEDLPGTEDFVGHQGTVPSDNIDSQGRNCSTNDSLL
# Chain of KiSS-1 receptor (Homo sapiens) (Q969F8 whole entry, looked up): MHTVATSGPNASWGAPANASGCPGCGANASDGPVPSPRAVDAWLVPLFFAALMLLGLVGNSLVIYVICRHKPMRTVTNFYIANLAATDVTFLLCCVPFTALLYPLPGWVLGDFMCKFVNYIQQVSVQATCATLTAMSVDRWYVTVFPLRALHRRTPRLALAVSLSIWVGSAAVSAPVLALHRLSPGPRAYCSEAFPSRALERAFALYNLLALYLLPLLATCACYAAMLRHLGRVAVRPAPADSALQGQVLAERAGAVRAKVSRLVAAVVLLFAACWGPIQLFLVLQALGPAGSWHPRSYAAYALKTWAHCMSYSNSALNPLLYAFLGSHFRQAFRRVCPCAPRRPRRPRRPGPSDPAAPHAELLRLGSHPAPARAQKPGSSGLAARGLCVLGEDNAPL
# Chain of Gonadotropin-releasing hormone receptor (Homo sapiens) (P30968 whole entry, looked up): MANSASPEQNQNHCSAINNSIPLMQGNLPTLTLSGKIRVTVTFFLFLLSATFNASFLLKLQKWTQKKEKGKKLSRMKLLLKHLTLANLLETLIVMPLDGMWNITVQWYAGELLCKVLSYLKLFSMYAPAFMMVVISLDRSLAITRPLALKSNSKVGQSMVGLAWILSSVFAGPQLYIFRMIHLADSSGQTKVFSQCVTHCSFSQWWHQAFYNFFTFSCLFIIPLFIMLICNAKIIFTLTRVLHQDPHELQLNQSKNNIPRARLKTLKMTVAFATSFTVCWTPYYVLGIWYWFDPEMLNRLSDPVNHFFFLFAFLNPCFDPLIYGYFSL
# Chain of Muscarinic acetylcholine receptor M1 (Homo sapiens) (P11229 whole entry, looked up): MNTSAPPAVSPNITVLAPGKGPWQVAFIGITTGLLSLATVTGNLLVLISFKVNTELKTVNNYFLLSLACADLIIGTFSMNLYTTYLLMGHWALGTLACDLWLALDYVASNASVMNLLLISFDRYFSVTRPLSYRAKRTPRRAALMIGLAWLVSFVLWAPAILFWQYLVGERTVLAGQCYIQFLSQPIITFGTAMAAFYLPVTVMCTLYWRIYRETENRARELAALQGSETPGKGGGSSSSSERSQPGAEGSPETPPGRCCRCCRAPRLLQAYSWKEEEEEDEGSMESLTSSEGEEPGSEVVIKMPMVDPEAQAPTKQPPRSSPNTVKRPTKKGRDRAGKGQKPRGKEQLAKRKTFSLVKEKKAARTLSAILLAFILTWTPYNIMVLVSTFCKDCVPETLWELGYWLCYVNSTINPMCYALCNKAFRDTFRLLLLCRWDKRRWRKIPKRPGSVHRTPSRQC
structure (smiles),measurement,setting,value
ClCBr,Potency,[1],inactive
same,Potency,[2],inactive
same,Potency,[3],inactive
same,Potency,[4],inactive
same,Potency,[5],inactive
same,Potency,[6],inactive
same,Potency,[7],inactive
same,Potency,[8],inactive
same,Potency,[9],inactive
same,Potency,[10],inactive
same,Potency,[11],inactive
same,Potency,[12],inactive
same,Potency,[13],inactive
same,Potency,[14],inactive
O=C(O)CC(Cl)C(=O)O (stereo not given),Potency,[1],inactive
same,Potency,[2],inactive
same,Potency,[3],inactive
same,Potency,[15],inactive
same,Potency,[16],inactive
same,Potency,[5],inactive
same,Potency,[6],inactive
same,Potency,[17],inactive
same,Potency,[18],inactive
same,Potency,[19],inactive
same,Potency,[7],inactive
same,Potency,[8],inactive
same,Potency,[9],inactive
same,Potency,[10],inactive
same,Potency,[12],inactive
same,Potency,[20],inactive
same,Potency,[13],inactive
same,Potency,[14],inactive
CCOCn1c(-c2ccc(Cl)cc2)c(C#N)c(Br)c1C(F)(F)F,Potency,[1],34.4 µM (active)
same,Potency,[2],24.3 µM (active)
same,Potency,[3],inactive
same,Potency,[4],inactive
same,Potency,[5],22.9 µM (active)
same,Potency,[17],10.2 µM (active)
same,Potency,[19],inactive
same,Potency,[7],inactive
same,Potency,[8],inactive
same,Potency,[9],inactive
same,Potency,[13],inactive
same,Potency,[14],inactive
C=CC(=O)N(C)C,Potency,[1],inactive
same,Potency,[2],inactive
same,Potency,[3],inactive
same,Potency,[15],inactive
same,Potency,[16],inactive
same,Potency,[5],inactive
same,Potency,[6],inactive
same,Potency,[17],inactive
same,Potency,[18],inactive
same,Potency,[19],inactive
same,Potency,[7],inactive
same,Potency,[8],inactive
same,Potency,[9],inactive
same,Potency,[10],inactive
same,Potency,[12],inactive
same,Potency,[13],inactive
NCC(CC(=O)O)c1ccc(Cl)cc1 (stereo not given),"activity change, negative = cytotoxicity",[1],20.7% [at 0.349 µM]
same,"activity, positive = activation",[2],2.43% [at 0.349 µM]
same,activity change,[3],"-1.11% [at 0.217 µM, stronger effect = higher value]"
same,activation,[4],-1.08% [at 0.29 µM]
same,"activity change, negative = cytotoxicity",[5],-3.85% [at 0.249 µM]
same,"activity change, negative = cytotoxicity",[6],5.91% [at 0.249 µM]
same,activation,[10],-1.8% [at 0.349 µM]
same,"activity change, negative = inhibition",[11],-4.66% [at 0.349 µM]
same,"activity change, negative = inhibition",[12],2.66% [at 0.349 µM]
same,activation,[20],10.6% [at 0.349 µM]
same,activation,[13],0.37% [at 0.349 µM]
same,"activity change, negative = inhibition",[14],1.84% [at 0.348 µM]
CC(C(O)c1ccccc1)N(C)C/C=C/c1ccccc1 (stereo not given),Potency,[1],inactive
same,Potency,[2],inactive
same,Potency,[3],inactive
same,Potency,[15],inactive
same,Potency,[16],inactive
same,Potency,[5],inactive
same,Potency,[6],inactive
same,Potency,[17],inactive
same,Potency,[18],inactive
same,Potency,[7],inactive
same,Potency,[9],inactive
same,Potency,[20],inactive
same,Potency,[13],inactive
same,Potency,[14],inactive
COC(=O)c1ccccc1S(=O)(=O)NC(=O)Nc1nc(C)nc(OC)n1,Potency,[1],inactive
same,Potency,[2],inactive
same,Potency,[3],inactive
same,Potency,[15],inactive
same,Potency,[16],inactive
same,Potency,[5],inactive
same,Potency,[17],inactive
same,Potency,[18],inactive
same,Potency,[19],inactive
same,Potency,[7],inactive
same,Potency,[8],inactive
same,Potency,[9],inactive
same,Potency,[10],inactive
same,Potency,[12],inactive
same,Potency,[13],inactive
same,Potency,[14],inactive
COP(=S)(OC)Oc1c(Cl)cc(C)cc1Cl,Potency,[1],inactive
same,Potency,[2],inactive
same,Potency,[3],inactive
same,Potency,[4],inactive
same,Potency,[16],9.13 µM (active)
same,Potency,[6],inactive
same,Potency,[17],inactive
same,Potency,[18],inactive
same,Potency,[19],inactive
same,Potency,[8],inactive
same,Potency,[9],inactive
same,Potency,[10],inactive
same,Potency,[11],inactive
same,Potency,[12],inactive
same,Potency,[20],inactive
same,Potency,[13],inactive
same,Potency,[14],inactive
COc1ncc(F)c2nc(S(=O)(=O)Nc3c(F)cccc3F)nn12,Potency,[1],inactive
same,Potency,[2],inactive
same,Potency,[3],inactive
same,Potency,[15],inactive
same,Potency,[5],inactive
same,Potency,[17],inactive
same,Potency,[19],inactive
same,Potency,[7],inactive
same,Potency,[8],inactive
same,Potency,[9],inactive
same,Potency,[10],inactive
same,Potency,[11],inactive
same,Potency,[12],inactive
same,Potency,[20],inactive
same,Potency,[13],inactive
same,Potency,[14],inactive
C[C@]12Cc3nonc3C[C@@H]1CC[C@@H]1[C@@H]2CC[C@@]2(C)[C@H]1CC[C@]2(C)O,Potency,[1],inactive
same,Potency,[2],inactive
same,Potency,[4],inactive
same,Potency,[15],inactive
same,Potency,[16],inactive
same,Potency,[5],inactive
same,Potency,[6],inactive
same,Potency,[17],inactive
same,Potency,[18],inactive
same,Potency,[19],inactive
same,Potency,[8],inactive
same,Potency,[9],inactive
same,Potency,[13],inactive
CCOP(=S)(S)OCC,Potency,[1],inactive
same,Potency,[2],64.4 µM (active)
same,Potency,[3],inactive
same,Potency,[15],inactive
same,Potency,[5],inactive
same,Potency,[6],inactive
same,Potency,[17],inactive
same,Potency,[18],inactive
same,Potency,[19],inactive
same,Potency,[7],inactive
same,Potency,[9],inactive
same,Potency,[10],inactive
same,Potency,[11],inactive
same,Potency,[12],inactive
same,Potency,[20],inactive
same,Potency,[13],inactive
same,Potency,[14],inactive
